These results are taken from PubChem BioAssay (EPA / NIEHS).

Common to all, as to details: mRNA level, 48 h; actives raise or lower the signal
Read-out in experiment [1]: Peroxisomal acyl-coenzyme A oxidase 1 (ACOX1) gene, ACOX1 (gene 51)
As to the kind of experiment: LTEA_HepaRG_ACOX1: Life Technologies and Expression Analysis (LTEA) Assay for Peroxisomal acyl-coenzyme A oxidase 1 (ACOX1) gene using HepaRG (AID 2283467). In short, it runs like this: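 HepaRG cells, plated 48 h then switched to serum-free induction medium, were exposed in duplicate for 48 h to 8-point half-log concentrations up to 100 uM in 0.5% DMSO. ACOX1 mRNA was measured by qRT-PCR, normalized to ACTB/GAPDH/POLR2A, and fitted bidirectionally versus DMSO.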

Read-out in experiment [2]: Alkaline Phosphatase, Placental (ALPP) gene, ALPP (gene 250)
Description: LTEA_HepaRG_ALPP: Life Technologies and Expression Analysis (LTEA) Assay for Alkaline Phosphatase, Placental (ALPP) gene using HepaRG (AID 2283468). In a few lines:
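HepaRG cells plated 48 h, then exposed in duplicate for 48 h in serum-free induction medium to 8-point half-log series from 100 uM in 0.5% DMSO. ALPP mRNA by TaqMan qRT-PCR, normalized to ACTB/GAPDH/POLR2A; bidirectional fit versus DMSO.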

Read-out in experiment [3]: Bcl-2 (BAD) gene, BAD (gene 572)
Description: LTEA_HepaRG_BAD: Life Technologies and Expression Analysis (LTEA) Assay for Bcl-2 (BAD) gene using HepaRG (AID 2283469). In short, it runs like this:
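Differentiated HepaRG cells were exposed in duplicate in 0.5% DMSO for 48 h to eight-point half-log concentrations up to 100 uM. BAD mRNA was measured by Fluidigm TaqMan qRT-PCR, normalized to ACTB, GAPDH and POLR2A, and fitted bidirectionally against DMSO.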

Read-out in experiment [4]: Bcl-2 (BAX) gene, BAX (gene 581)
As to the kind of experiment: LTEA_HepaRG_BAX: Life Technologies and Expression Analysis (LTEA) Assay for Bcl-2 (BAX) gene using HepaRG (AID 2283470). In short, it runs like this: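 HepaRG (human liver), 48 h exposure, duplicate wells. 8-pt curve, half-log from 100 uM, 0.5% DMSO. BAX transcript by TaqMan qRT-PCR; ACTB/GAPDH/POLR2A normalization; gain or loss vs DMSO baseline.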

Read-out in experiment [5]: adenosine kinase (ADK) gene, ADK (gene 132)
As to the kind of experiment: LTEA_HepaRG_ADK: Life Technologies and Expression Analysis (LTEA) Assay for adenosine kinase (ADK) gene using HepaRG (AID 2283471). In short, it runs like this: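 HepaRG (human liver), 48 h chemical exposure, 8-pt half-log series, top 100 uM, 0.5% DMSO vehicle. Readout: ADK mRNA by qRT-PCR vs housekeeping genes; bidirectional curve fit relative to DMSO baseline.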

Read-out in experiment [6]: Alpha-fetoprotein (AFP) gene, AFP (gene 174)
As to the kind of experiment: LTEA_HepaRG_AFP: Life Technologies and Expression Analysis (LTEA) Assay for Alpha-fetoprotein (AFP) gene using HepaRG (AID 2283472). In a few lines:
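HepaRG, single lot; 48 h post-plating -> serum-free induction medium; cpd 8-pt, 100 uM top, half-log, 0.5% DMSO, duplicate, 48 h. RNA -> qRT-PCR AFP, norm ACTB/GAPDH/POLR2A. Bidirectional fit vs DMSO.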

Read-out in experiment [7]: Apolipoprotein A-V (APOA5) gene, APOA5 (gene 116519)
As to the kind of experiment: LTEA_HepaRG_APOA5: Life Technologies and Expression Analysis (LTEA) Assay for Apolipoprotein A-V (APOA5) gene using HepaRG (AID 2283474). In short, it runs like this: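 Differentiated HepaRG cells in serum-free induction medium, exposed 48 h in duplicate to eight half-log concentrations topping at 100 uM (0.5% DMSO). APOA5 mRNA by Fluidigm TaqMan qRT-PCR, normalized to ACTB, GAPDH and POLR2A; bidirectional fit versus DMSO.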

Read-out in experiment [8]: Apoptosis regulator Bcl-2 (Homo sapiens) (UniProt P10415)
Description: LTEA_HepaRG_BCL2: Life Technologies and Expression Analysis (LTEA) Assay for Bcl-2 gene using HepaRG (AID 2283475). In short, it runs like this:
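HepaRG, plated 48 h then switched to serum-free induction medium; dosed 48 h, 8 conc. (max 100 uM, half-log steps), duplicate, 0.5% DMSO. Lysis in RLT, RNA isolated, TaqMan qRT-PCR for BCL2; ACTB/GAPDH/POLR2A normalisation; bidirectional fit vs DMSO.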

Read-out in experiment [9]: Bcl-2 (BID) gene, BID (gene 637)
As to the kind of experiment: LTEA_HepaRG_BID: Life Technologies and Expression Analysis (LTEA) Assay for Bcl-2 (BID) gene using HepaRG (AID 2283476). In short, it runs like this: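 Transcript levels of BID, measured by qRT-PCR and normalized to three housekeeping genes, were fitted bidirectionally against DMSO controls. Cells were HepaRG, dosed 48 h at up to 100 uM.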

Read-out in a further experiment: Caspase-3 (Homo sapiens) (UniProt P42574)
As to the kind of experiment: LTEA_HepaRG_CASP3: Life Technologies and Expression Analysis (LTEA) Assay for cysteine-aspartic acid protease (CASP3) using HepaRG (AID 2283477). In short, it runs like this:
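Differentiated HepaRG cells, plated 48 h, were treated in duplicate in serum-free induction medium for 48 h with eight half-log concentrations up to 100 uM in 0.5% DMSO. CASP3 mRNA measured by qRT-PCR, normalized to ACTB, GAPDH, POLR2A.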

Read-out in experiment [10]: Cytochrome P450 (CYP24A1), CYP24A1 (gene 1591)
Description: LTEA_HepaRG_CYP24A1: Life Technologies and Expression Analysis (LTEA) Assay for Cytochrome P450 (CYP24A1) using HepaRG (AID 2283478). In short, it runs like this:
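HepaRG cells plated 48 h, then exposed in duplicate in serum-free induction medium for 48 h to 8-point half-log series from 100 uM in 0.5% DMSO. CYP24A1 mRNA by Fluidigm qRT-PCR, normalized to ACTB, GAPDH, POLR2A; bidirectional fit versus DMSO.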

Read-out in experiment [11]: Cytochrome P450 (CYP1A2), CYP1A2 (gene 1544)
As to the kind of experiment: LTEA_HepaRG_CYP1A2: Life Technologies and Expression Analysis (LTEA) Assay for Cytochrome P450 (CYP1A2) using HepaRG (AID 2283479). In a few lines:
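Differentiated human HepaRG cells in serum-free induction medium exposed 48 hours in duplicate to 8 half-log concentrations from 100 uM, 0.5% DMSO. CYP1A2 mRNA quantified by qRT-PCR, normalized to ACTB, GAPDH and POLR2A; bidirectional fitting versus DMSO.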

Read-out in experiment [12]: cysteine-aspartic acid protease (CASP8), CASP8 (gene 841)
As to the kind of experiment: LTEA_HepaRG_CASP8: Life Technologies and Expression Analysis (LTEA) Assay for cysteine-aspartic acid protease (CASP8) using HepaRG (AID 2283480). In a few lines: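 Differentiated HepaRG cells in serum-free induction medium, 48 h exposure, eight-point half-log series from 100 uM in 0.5% DMSO, duplicates. CASP8 mRNA by qRT-PCR, normalized to ACTB, GAPDH, POLR2A; bidirectional fit versus DMSO.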

Read-out in experiment [13]: Cytochrome P450 (CYP2B6), CYP2B6 (gene 1555)
Description: LTEA_HepaRG_CYP2B6: Life Technologies and Expression Analysis (LTEA) Assay for Cytochrome P450 (CYP2B6) using HepaRG (AID 2283481). In short, it runs like this: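 Differentiated human HepaRG cells in serum-free induction medium, dosed in duplicate for 48 h over 8 half-log concentrations topping at 100 uM (0.5% DMSO). CYP2B6 mRNA measured by TaqMan qRT-PCR, normalized to ACTB, GAPDH, POLR2A; bidirectional fit versus DMSO.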

Read-out in experiment [14]: Cytochrome P450 2C19 (Homo sapiens) (UniProt P33261)
As to the kind of experiment: LTEA_HepaRG_CYP2C19: Life Technologies and Expression Analysis (LTEA) Assay for CYP2C19 using HepaRG (AID 2283482). In a few lines:
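Differentiated HepaRG cells in serum-free induction medium exposed 48 h in duplicate, 8 concentrations from 100 uM by half-log steps in 0.5% DMSO. CYP2C19 mRNA measured by TaqMan qRT-PCR, normalized to ACTB, GAPDH, POLR2A. Bidirectional fit versus DMSO.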

Read-out in another experiment: CYP2C8 (gene 1558)
As to the kind of experiment: LTEA_HepaRG_CYP2C8: Life Technologies and Expression Analysis (LTEA) Assay for CYP2C8 using HepaRG (AID 2283483). In short, it runs like this: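 Differentiated HepaRG cells in serum-free induction medium exposed 48 h in duplicate to 8 half-log concentrations from 100 uM in 0.5% DMSO. CYP2C8 mRNA by qRT-PCR normalized to ACTB, GAPDH, POLR2A; bidirectional fit versus DMSO.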

Read-out in the next experiment: CYP2C9 (gene 1559)
Description: LTEA_HepaRG_CYP2C9: Life Technologies and Expression Analysis (LTEA) Assay for CYP2C9 using HepaRG (AID 2283484). In short, it runs like this:
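Differentiated human HepaRG cells in serum-free induction medium were exposed 48 h to chemicals in 8-point half-log series from 100 uM (0.5% DMSO), in duplicate. CYP2C9 mRNA was measured by qRT-PCR, normalized to ACTB/GAPDH/POLR2A, with bidirectional fitting versus DMSO.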

Activity calls are given as the source filed them. Rule for the calls: active = hit-call score of the fitted dose curve at least 0.9, where 1 is the maximum; inactive = score below 0.9.

Sequence of Caspase-3 (Homo sapiens) (P42574 whole entry, looked up): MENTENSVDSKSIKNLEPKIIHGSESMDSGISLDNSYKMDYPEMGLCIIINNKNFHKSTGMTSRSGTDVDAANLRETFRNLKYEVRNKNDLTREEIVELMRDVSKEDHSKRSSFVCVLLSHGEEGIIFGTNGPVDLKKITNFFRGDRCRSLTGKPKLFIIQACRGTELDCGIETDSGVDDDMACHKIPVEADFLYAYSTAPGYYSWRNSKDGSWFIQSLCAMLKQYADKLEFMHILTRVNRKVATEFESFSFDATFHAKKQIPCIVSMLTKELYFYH
Sequence of Cytochrome P450 2C19 (Homo sapiens) (P33261 whole entry, looked up): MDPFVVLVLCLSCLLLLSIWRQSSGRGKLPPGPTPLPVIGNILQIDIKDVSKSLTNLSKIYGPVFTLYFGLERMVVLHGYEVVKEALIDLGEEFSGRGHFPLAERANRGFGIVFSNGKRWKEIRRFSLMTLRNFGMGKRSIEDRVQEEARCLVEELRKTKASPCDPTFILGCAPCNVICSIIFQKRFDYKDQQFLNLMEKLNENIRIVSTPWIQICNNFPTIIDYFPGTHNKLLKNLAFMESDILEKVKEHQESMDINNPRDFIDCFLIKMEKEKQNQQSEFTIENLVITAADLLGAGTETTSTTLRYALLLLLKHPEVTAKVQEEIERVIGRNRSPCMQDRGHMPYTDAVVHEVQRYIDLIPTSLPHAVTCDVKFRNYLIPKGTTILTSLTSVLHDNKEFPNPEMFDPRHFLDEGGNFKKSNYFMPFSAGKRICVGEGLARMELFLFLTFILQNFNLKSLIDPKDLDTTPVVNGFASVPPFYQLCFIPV
Sequence of Apoptosis regulator Bcl-2 (Homo sapiens) (P10415 whole entry, looked up): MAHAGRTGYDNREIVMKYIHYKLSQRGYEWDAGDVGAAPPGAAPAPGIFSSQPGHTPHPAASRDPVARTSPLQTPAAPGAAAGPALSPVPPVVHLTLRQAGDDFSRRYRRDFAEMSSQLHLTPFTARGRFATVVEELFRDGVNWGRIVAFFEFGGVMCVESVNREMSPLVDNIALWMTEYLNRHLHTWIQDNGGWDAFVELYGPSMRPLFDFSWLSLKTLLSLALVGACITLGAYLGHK

In the case of `Fc1ccc(Oc2ccnc3cc(Cl)cc(Cl)c23)cc1`, the call in [1], in experiment [3], in experiment [4], in experiment [5], in [7] and in experiment [8] was inactive. Moreover, the call (in experiment [9]; in the experiment with Caspase-3 (Homo sapiens); in [10]; in [12]; in experiment [14]) was inactive. The half-maximal activity concentration (AC50) in [2] was 50 µM (active); in experiment [6] it was 89 µM (active); in experiment [11] it was 14.1 µM (active); in experiment [13] it was 11.9 µM (active); with CYP2C8 (gene 1558), 86.6 µM (active); with CYP2C9 (gene 1559), 86.8 µM (active).

Turning to `COC(=O)c1ccccc1C(=O)OC`, the call in [1], in [2], in experiment [3], in experiment [4], in [5] and in experiment [6] was inactive. Further, the molecule was called inactive (in [8]; in experiment [9]; in the experiment with Caspase-3 (Homo sapiens); in experiment [10]; in experiment [11]; in [12]). The call (in [13]; in experiment [14]; with CYP2C8 (gene 1558); with CYP2C9 (gene 1559)) was inactive.

`CCCCNC(=O)n1c(NC(=O)OC)nc2ccccc21`: the call in [1], in [2], in [3], in experiment [4], in [5] and in experiment [6] was inactive. For the same molecule, the outcome (in experiment [8]; in experiment [9]; in the experiment with Caspase-3 (Homo sapiens); in experiment [10]; in experiment [12]; in experiment [13]) was inactive. Also, the outcome (in [14]; with CYP2C8 (gene 1558); in the experiment with CYP2C9 (gene 1559)) was inactive. Also, the AC50 in experiment [11] was 20.7 µM (active).

As for `COc1ccc(C(c2ccc(OC)cc2)C(Cl)(Cl)Cl)cc1`, the call (in [1]; in experiment [3]; in [4]; in experiment [5]; in [9]; with Caspase-3 (Homo sapiens)) was inactive. The molecule was called inactive (in experiment [10]; in experiment [11]; in [12]; with CYP2C8 (gene 1558); with CYP2C9 (gene 1559)). The half-maximal activity concentration (AC50) in experiment [6] is 78.4 µM (active); in experiment [8] it was 86.3 µM (active); in experiment [13] it was 12.4 µM (active); in experiment [14], 12.7 µM (active).

`CS/C(C)=N/OC(=O)N(C)SN(C)C(=O)O/N=C(\C)SC`: the result in [1], in experiment [2], in [3], in experiment [4], in experiment [5] and in experiment [6] was inactive. Also, the molecule was called inactive (in experiment [8]; in [9]; in the experiment with Caspase-3 (Homo sapiens); in [10]; in experiment [11]; in experiment [12]). Besides, the call (in [13]; in [14]; in the experiment with CYP2C8 (gene 1558); in the experiment with CYP2C9 (gene 1559)) was inactive.

On to `CC1COC(Cn2cncn2)(c2ccc(Oc3ccc(Cl)cc3)cc2Cl)O1` (stereo not drawn), for which the AC50 is 50 µM (active) in experiment [1]; 10.9 µM (active) in experiment [2]; 13 µM (active) in experiment [4]; 11 µM (active) in experiment [6]; 12.8 µM (active) in [8]; 12 µM (active) in [9]. Besides, the AC50 in experiment [10] was 50 µM (active); in experiment [13] it was 9.66 µM (active); in experiment [14], 27.1 µM (active); with CYP2C8 (gene 1558), 9.46 µM (active); with CYP2C9 (gene 1559), 15.7 µM (active). Besides, the result (in experiment [3]; in experiment [5]; with Caspase-3 (Homo sapiens); in experiment [11]; in [12]) was inactive.

Turning to `Cc1ccc(-c2c(Cl)nc(C#N)n2S(=O)(=O)N(C)C)cc1`, the AC50 is 4.39 µM (active) in experiment [1]; 50 µM (active) in [2]; 68.3 µM (active) in [3]; 50 µM (active) in [5]; 3.99 µM (active) in experiment [6]; 74.2 µM (active) in [7]. Also, the AC50 in experiment [8] was 87.4 µM (active); in [10], 0.01 µM (active); in experiment [12], 89.8 µM (active); in [13], 5 µM (active); in [14], 5.98 µM (active); with CYP2C8 (gene 1558), 9.33 µM (active). In the experiment with CYP2C9 (gene 1559), the AC50 was 7.78 µM (active). The outcome (in experiment [4]; in experiment [9]; in the experiment with Caspase-3 (Homo sapiens); in experiment [11]) was inactive.

For orientation: AC50 means the concentration at which the activity in the assay is half-maximal.
